According to PubChem BioAssay AID1159580 (chemical genetic matrix, 2015):
Several values for one entry are separate records, joined by “and”; a condition that tells them apart may be missing. Identical values can stand only once. The whole screen tested about 5,500 compounds, of which about 2,000 (36%) were called active. Roughly 18% stayed inconclusive and do not appear here. Rule as the data show it: active = normalized growth mostly below about 0.91 (no sharp cut-off); inconclusive = no clear call, values can overlap the other calls; inactive = mostly above about 0.92. The list shows a part of the results.

Assay: chemical genetic growth profiling, strain panel (AID 1159580);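 also: tested at 20 µM; growth read once vehicle control cultures reached saturation at 30 °C; 1 = growth at the plate median or of vehicle wells; lower values mean less growth of the strain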
Settings: S. cerevisiae deletion strains, growth OD

Measured: normalized growth

CC(C(=O)O)c1ccc(N2Cc3ccccc3C2=O)cc1 (configuration not stated)
inactive: locus YAL021C, strain ccr4, stronger effect = lower value 0.994 | locus YAL026C, strain drs2, stronger effect = lower value 1 | locus YAL030W, strain snc1, stronger effect = lower value 0.994 | locus YBL061C, strain skt5, stronger effect = lower value 0.983 | locus YBR009C, strain hhf1, stronger effect = lower value 0.97 | locus YBR021W, strain FUR4, stronger effect = lower value 1.01 | locus YBR023C, strain chs3, stronger effect = lower value 0.966 | locus YBR171W, strain sec66, stronger effect = lower value 0.971 | locus YBR229C, strain ROT2, stronger effect = lower value 1.01 | locus YBR231C, strain swc5, stronger effect = lower value 0.993 | locus YBR279W, strain paf1, stronger effect = lower value 0.972 | locus YCL011C, strain gbp2, stronger effect = lower value 0.946 | locus YCL016C, strain dcc1, stronger effect = lower value 0.956 | locus YCL029C, strain bik1, stronger effect = lower value 0.996 | locus YCL061C, strain MRC1, stronger effect = lower value 0.986 | locus YCL069W, strain vba3, stronger effect = lower value 0.994 | locus YCR088W, strain abp1, stronger effect = lower value 0.987 | locus YDL005C, strain med2, stronger effect = lower value 0.991 | locus YDL035C, strain GPR1, stronger effect = lower value 1.02 | locus YDL040C, strain nat1, stronger effect = lower value 0.989 | locus YDL074C, strain BRE1, stronger effect = lower value 1.02 | locus YDL101C, strain DUN1, stronger effect = lower value 1.01 | locus YDL185W, strain tfp1, stronger effect = lower value 0.989 | locus YDL192W, strain arf1, stronger effect = lower value 0.99 | locus YDR001C, strain nth1, stronger effect = lower value 0.99 | locus YDR069C, strain doa4, stronger effect = lower value 0.993 | locus YDR101C, strain arx1, stronger effect = lower value 1 | locus YDR137W, strain rgp1, stronger effect = lower value 0.988 | locus YDR159W, strain sac3, stronger effect = lower value 1.05 | locus YDR162C, strain NBP2, stronger effect = lower value 1.01 | locus YDR195W, strain ref2 1.01 | locus YDR297W, strain sur2, stronger effect = lower value 0.99 | locus YDR318W, strain mcm21, stronger effect = lower value 0.99 | locus YDR334W, strain swr1, stronger effect = lower value 0.986 | locus YDR335W, strain msn5, stronger effect = lower value 0.993 | locus YDR388W, stronger effect = lower value 0.992 | locus YDR392W, strain spt3, stronger effect = lower value 0.988 | locus YDR502C, strain sam2, stronger effect = lower value 1 | locus YEL003W, strain gim4, stronger effect = lower value 1.01 | locus YEL037C, strain rad23, stronger effect = lower value 0.975 | locus YEL061C, strain CIN8 (second series), stronger effect = lower value 0.99 | locus YEL061C, strain CIN8, stronger effect = lower value 1.01 | locus YER015W, strain faa2, stronger effect = lower value 1 | locus YER016W, strain bim1, stronger effect = lower value 0.993 | locus YER110C, stronger effect = lower value 0.994 | locus YER111C, strain swi4, stronger effect = lower value 0.985 | locus YER155C, strain BEM2 (second series), stronger effect = lower value 0.948 | locus YER155C, strain BEM2, stronger effect = lower value 1.02 | locus YER167W, strain BCK2, stronger effect = lower value 1.01 | locus YFR010W, strain ubp6, stronger effect = lower value 1 | locus YGL078C, strain dbp3, stronger effect = lower value 0.985 | locus YGL086W, strain mad1, stronger effect = lower value 1.01 | locus YGL167C, strain pmr1, stronger effect = lower value 0.991 | locus YGL173C, strain kem1, stronger effect = lower value 0.997 | locus YGL227W, strain vid30, stronger effect = lower value 0.988 | locus YGL240W, strain doc1, stronger effect = lower value 1 | locus YGL248W, strain PDE1, stronger effect = lower value 1.02 | locus YGL253W, strain hxk2, stronger effect = lower value 1 | locus YGR135W, strain pre9, stronger effect = lower value 0.971 | locus YGR252W, strain gcn5, stronger effect = lower value 0.938 | locus YHR013C, strain ard1, stronger effect = lower value 0.961 | locus YHR027C, strain rpn1, stronger effect = lower value 0.986 | locus YHR030C, strain SLT2, stronger effect = lower value 1.01 and 0.993 | locus YHR079C, strain IRE1 (second series), stronger effect = lower value 1.01 | locus YHR079C, strain IRE1, stronger effect = lower value 0.987 | locus YHR094C, strain hxt1, stronger effect = lower value 0.987 | locus YHR129C, strain ARP1, stronger effect = lower value 1.02 | locus YHR142W, strain chs7, stronger effect = lower value 0.941 | locus YHR200W, strain rpn10, stronger effect = lower value 1 | locus YIL066C, strain RNR3, stronger effect = lower value 1.02 | locus YIL073C, strain SPO22, stronger effect = lower value 1 | locus YIL125W, strain kgd1, stronger effect = lower value 0.984 | locus YIR030C, strain dcg1, stronger effect = lower value 0.996 | locus YJL092W, strain hpr5, stronger effect = lower value 0.959 | locus YJL095W, strain BCK1 (second series), stronger effect = lower value 0.994 | locus YJL095W, strain BCK1, stronger effect = lower value 1.01 and 0.986 | locus YJL115W, strain asf1, stronger effect = lower value 0.982 | locus YJL129C, strain trk1, stronger effect = lower value 0.965 | locus YJL134W, strain LCB3, stronger effect = lower value 1.01 | locus YJL154C, strain vps35, stronger effect = lower value 0.987 | locus YJL164C, strain tpk1, stronger effect = lower value 0.988 | locus YJL166W, strain qcr8, stronger effect = lower value 0.987 | locus YJL168C, strain set2, stronger effect = lower value 0.98 | locus YJL187C, strain SWE1 (second series), stronger effect = lower value 1.01 | locus YJL187C, strain SWE1, stronger effect = lower value 0.993 | locus YJR043C, strain POL32, stronger effect = lower value 1.02 | locus YJR066W, strain TOR1, stronger effect = lower value 0.914
